The text below walks through data of PubChem BioAssay (EPA / NIEHS).

Records with an inconclusive call do not appear. Calls of active or inactive are those of the source. Rule for the calls: active = hit-call score of the fitted dose curve at least 0.9, where 1 is the maximum; inconclusive = response in the unintended direction; inactive = score below 0.9.

This assay is described as follows: ACEA_ER_AUC_viability: ACEA Biosciences xCELLigence Real-Time Cell Analysis on Estrogen Receptor Agonism for Viability (AID 2283782).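 Note: hit means loss of impedance signal meaning reduced cell growth or viability.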 In short, it runs like this:
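T-47D; phenol red-free RPMI1640 + 10% CS-FBS; 8 conc., 1:4 serial, max 100 uM final, ≤0.5% DMSO; n = 2; continuous exposure; impedance monitored to 80 h post-dose; AUC vs DMSO.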
As to `Cc1cc(=O)[nH]o1`, the outcome was inactive. Same read-out and setting: with `CCOP(OCC)OCC` the entry was “inactive”. Broadly, the AC50 is the concentration giving half of the maximal activity seen. In the case of `CCOP(=S)(OCC)SCCS(=O)(=O)CC`, the AC50 is 57.6 µM (active). `Nc1ccc(N=Nc2ccc(-c3ccc(N=Nc4c(S(=O)(=O)O)cc5cc(S(=O)(=O)O)c(N=Nc6ccccc6)c(O)c5c4N)cc3)cc2)c(N)c1`: the call was inactive.

On to `CCc1ccccc1C`, for which the compound was called inactive. Same read-out and setting: under `CCOP(=S)(OCC)Oc1ccc(S(C)=O)cc1` (stereo unspecified) stands “inactive”; under `COc1ccccc1OC`, “inactive”. Same read-out and setting: under `O=[N+]([O-])c1ccc2c3c(cccc13)CC2` stands “inactive”. Still for that read-out and setting: under `O=C(O)CCC(F)(C(F)(F)F)C(F)(F)F` stands “inactive”. With `C(=NC1CCCCC1)=NC1CCCCC1`, the AC50 is 28.6 µM (active).

As for `CC(C)CCCCCCOC(=O)c1ccccc1C(=O)OCCCCCCC(C)C`, the AC50 is 40.9 µM (active). On to `O=[N+]([O-])c1c(Cl)c(Cl)cc(Cl)c1Cl`, for which the compound was classed as inactive. For the compound `CCOC(=O)CP(=O)(OCC)OCC`, the half-maximal activity concentration (AC50) is 36.8 µM (active). For the compound `O=P(O)(O)CN(CP(=O)(O)O)CP(=O)(O)O`, the call was inactive. Same read-out and setting: with `CCOC(=O)Nc1cccc(OC(=O)Nc2ccccc2)c1` the entry was “inactive”; with `CCc1ccccc1N`, “inactive”; with `NC(=O)O`, “inactive”. Take `CC1CN1P(=O)(N1CC1C)N1CC1C` (stereo unspecified): the AC50 was 64.1 µM (active). In the case of `CC(C)c1ccc(CO)cc1`, the compound was classed as inactive.

On to `Oc1cccc2cccnc12`, for which the result was inactive.

On to `Cc1cc(Cl)ccc1O[C@H](C)C(=O)O`, for which the result was inactive. On to `CCC(C)c1cccc(C(C)CC)c1O` (stereo unspecified), for which the AC50 was 77.1 µM (active). On the same count and under the same terms, with `O=C(O)Cc1ccccc1` the figure was 50 µM (active); with `CCCCCCCCCCCCCCCC[n+]1ccccc1`, 5.69 µM (active).

Consider `C[C@@H](Oc1ccc(Cl)cc1Cl)C(=O)O`, for which the compound was called inactive. The same measure, in the same setting: with `Nc1ccc(-c2ccc(N)c(Cl)c2)cc1Cl` the entry was “inactive”; with `CC(=O)OC(c1ccccc1)C(Cl)(Cl)Cl` (stereo unspecified), “inactive”. As to `COc1ccc(OC)c(C=O)c1`, the AC50 was 50 µM (active).

As for `O=CC=O`, the result was inactive. With `COC(=O)c1sccc1S(=O)(=O)NC(=O)Nc1nc(C)nc(OC)n1`, the call was inactive.

As for `COC[C@H](C)N(C(=O)CCl)c1c(C)csc1C`, the compound was classed as inactive.
